In all, about 1,900 compounds went through this assay and about 250 (13%) were called active. About 4% were inconclusive and are not listed.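 Rule for the calls: active = fitted curve reaches 40% rescue activity at or below the top valid dose, in every test run; inconclusive = test runs disagree, some active and some inactive; inactive = every run misses the threshold or moves the wrong way.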 Not all results are given here. Where a call stands in place of a potency, no number is given. Potency and affinity values are given separately.
Assay: suppressors of statin myotoxicity in myotubes, dose response, cell-based, C2C12 myotubes, ATP luminescence, cherry pick (AID 624405);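 note: myotubes are challenged with simvastatin at 10 µM to lower ATP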
Conditions: C2C12 myotubes + simvastatin, 48 h, scaled: DMSO wells 0, geranylgeraniol wells 100; series mostly up to 19.5 µM

Row | SMILES | outcome
1 | C[C@@H]1CN([C@H](C)CO)C(=O)c2cc(NS(C)(=O)=O)ccc2O[C@@H](C)CCCCO[C@H]1CN(C)S(=O)(=O)c1ccc(Cl)cc1 | inactive
2 | COc1ccc(NC(=O)Nc2ccc3c(c2)C(=O)N([C@@H](C)CO)C[C@@H](C)[C@@H](CN(C)CC2CCCCC2)OCCCC[C@H](C)O3)cc1 | inactive
3 | CCCCn1c(SCc2ccccn2)nc2c1c(=O)n(C)c(=O)n2C | inactive
4 | CCCCCn1c(N2CCC(C(N)=O)CC2)nc2c1c(=O)[nH]c(=O)n2C | inactive
5 | CCOCCn1c(N2CCN(c3ccc(OC)cc3)CC2)nc2c1c(=O)[nH]c(=O)n2C | inactive
6 | Cc1cccc(Cn2c(N3CCCCC3C)nc3c2c(=O)[nH]c(=O)n3C)c1 (stereo not drawn) | inactive
7 | O=C(Nc1ccc2nn(-c3ccccc3)nc2c1)c1cccnc1 | inactive
8 | O=C(CSCc1ccc(Cl)cc1)N/N=C/c1ccccc1 | inactive
9 | C[C@@H]1CN([C@@H](C)CO)C(=O)Cc2cc(NC(=O)Nc3cccc4ccccc34)ccc2O[C@H]1CN(C)Cc1ccc(Oc2ccccc2)cc1 | inactive
10 | O=C(Nc1ccccc1Cl)NC1(C(=O)N2CCCCC2)CCCCC1 | inactive
11 | Cc1ccc(-c2cc(N)n(-c3ccc(C)cc3)n2)cc1 | inactive
12 | C=CCn1c(=O)/c(=C\c2ccsc2)s/c1=C(/C#N)C(=O)NCCN1CCOCC1 | inactive
13 | Cc1ccc(S(=O)(=O)Nc2ccc3c(c2)C(=O)N([C@@H](C)CO)C[C@H](C)[C@H](CN(C)Cc2ccc(C(=O)Nc4ccccc4N)cc2)O3)cc1 | inactive
14 | C[C@@H]1CN([C@H](C)CO)C(=O)c2cc(NS(=O)(=O)c3ccc(Cl)cc3)ccc2O[C@H]1CN(C)C(=O)Nc1cccc2ccccc12 | inactive
15 | C[C@H]1CN([C@@H](C)CO)C(=O)c2cc(NC(=O)Nc3ccc(C(F)(F)F)cc3)ccc2O[C@@H]1CN(C)Cc1ccc(C(=O)Nc2ccccc2N)cc1 | inactive
16 | C[C@@H]1CCCCO[C@H](CN(C)C(=O)Nc2cccc3ccccc23)[C@H](C)CN([C@H](C)CO)C(=O)c2cc(NS(=O)(=O)c3ccc(Cl)cc3)ccc2O1 | inactive
17 | Cc1ccc(S(=O)(=O)Nc2ccc3c(c2)C(=O)N([C@@H](C)CO)C[C@H](C)[C@H](CN(C)Cc2ccc(C(F)(F)F)cc2)O3)cc1 | inactive
18 | C[C@H]1CN([C@@H](C)CO)C(=O)c2cc(NS(=O)(=O)c3ccc(Cl)cc3)ccc2O[C@H]1CN(C)Cc1ccc(Oc2ccccc2)cc1 | inactive
19 | C[C@@H]1CCCCO[C@@H](CN(C)Cc2ccc(C(F)(F)F)cc2)[C@H](C)CN([C@@H](C)CO)C(=O)c2cc(NC(=O)c3ccncc3)ccc2O1 | inactive
20 | C[C@H]1CCCCO[C@@H](CN(C)C(=O)Nc2ccc3c(c2)OCO3)[C@@H](C)CN([C@@H](C)CO)C(=O)c2cc(NS(=O)(=O)c3cccs3)ccc2O1 | inactive
21 | COc1ccc(S(=O)(=O)Nc2ccc3c(c2)C(=O)N([C@@H](C)CO)C[C@H](C)[C@@H](CN(C)S(=O)(=O)c2cccs2)OCCCC[C@@H](C)O3)cc1 | inactive
22 | CCOc1ccc(C2SCC(=O)N2c2c(C)n(C)n(-c3ccccc3)c2=O)cc1 (stereo not drawn) | inactive
23 | COc1ccccc1Oc1ccc2c(c1)C(=O)N(c1ccc(O)cc1)C2=O | inactive
24 | C[C@@H]1CN([C@H](C)CO)C(=O)c2cc(C#CC3CCCCC3)cnc2O[C@@H]1CN(C)C(=O)C1CCCCC1 | inactive

Row | SMILES | outcome
25 | COc1ccc(Br)cc1C1SCCN1S(C)(=O)=O (stereo not drawn) | inactive
26 | CCC12CC3CC(C1)CC(C(=O)NNC(N)=O)(C3)C2 | inactive
27 | COCCNC(=O)C(c1ccc(C)o1)N(Cc1ccc(OC)cc1)C(=O)Cn1nnc2ccccc21 (stereo not drawn) | inactive
28 | C=CCOc1ccc(/C(CC)=N/O)cc1OC | inactive
29 | CS(=O)(=O)N(CC(=O)NCc1ccco1)c1ccc(OCc2ccccc2)cc1 | inactive
30 | COc1cccc(NC(=O)N(C)C[C@H]2Oc3ncc(C#Cc4ccc(F)cc4)cc3C(=O)N([C@@H](C)CO)C[C@@H]2C)c1 | inactive
31 | CC(C)NC(=O)N1[C@H](CO)[C@@H](c2ccc(-c3ccc(F)cc3)cc2)[C@@H]1C#N | inactive
32 | CC(C)NC(=O)N1[C@@H](C#N)[C@H](c2ccc(-c3ccc(F)cc3)cc2)[C@@H]1CO | inactive
33 | CC(C)NC(=O)N1[C@H](C#N)[C@@H](c2ccc(-c3ccc(F)cc3)cc2)[C@@H]1CO | inactive
34 | COc1ccc(-c2ccc([C@H]3[C@@H](C#N)N(C(=O)NC4CCCCC4)[C@@H]3CO)cc2)cc1 | inactive
35 | N#C[C@H]1[C@H](c2ccc(-c3ccc(F)cc3)cc2)[C@@H](CO)N1C(=O)Cc1ccccc1 | inactive
36 | COc1ccc(CC(=O)NC(CC(=O)O)c2cccc([N+](=O)[O-])c2)cc1 (stereo not drawn) | inactive
37 | N#Cc1ccc(Oc2ccc(/C=N/O)cn2)cc1 | inactive
38 | COc1ccc(N2CCN(C(=O)COc3ccc4c(C)cc(=O)oc4c3C)CC2)cc1 | inactive
39 | C[C@H]1CN([C@@H](C)CO)C(=O)c2cc(NS(=O)(=O)c3ccc(Cl)cc3)ccc2O[C@H]1CN(C)S(=O)(=O)c1cccs1 | inactive
40 | C[C@@H]1CN([C@@H](C)CO)C(=O)c2cc(NC(=O)Nc3ccc(F)cc3)ccc2O[C@@H](C)CCCCO[C@@H]1CN(C)S(=O)(=O)c1cccs1 | inactive
41 | COCCCn1cnc2c(c1=O)c1nc3ccccc3nc1n2-c1ccccc1 | inactive
42 | C[C@@H]1CN([C@@H](C)CO)C(=O)Cc2cc(NC(=O)Cn3cnnn3)ccc2O[C@H]1CN(C)Cc1ccc(Oc2ccccc2)cc1 | inactive
43 | COc1ccc(N2Nc3n[nH]c(N)c3N2)cc1 | inactive
44 | C[C@@H]1CCCCO[C@H](CN(C)Cc2ccc(C(F)(F)F)cc2)[C@H](C)CN([C@@H](C)CO)C(=O)c2cc(NC(=O)c3ccncc3)ccc2O1 | inactive
45 | O=C(NC1CCN(C(=O)NCc2ccccc2)CC1)c1ccco1 | inactive
46 | COc1ccc(-c2cnc3c(c2)C(=O)N([C@H](C)CO)C[C@H](C)[C@H](CN(C)S(=O)(=O)c2ccc(C)cc2)O3)cc1 | inactive
47 | Cc1noc(C)c1NC(=O)Nc1ccc2c(c1)CC(=O)N([C@H](C)CO)C[C@@H](C)[C@@H](CN(C)Cc1ccc(Cl)c(Cl)c1)O2 | inactive
48 | O=CN1CCC(=O)N(Cc2ccccc2)c2ccccc21 | inactive
